Here are results for 16 compounds from PubChem BioAssay.

For some of these results: Measured potencies and affinities stand elsewhere. Activity calls are given as the source filed them.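 The calls were made as follows, unless noted: active = calcium signal cut by more than 3 SD below the full-agonist control yet still positive, in both repeats and the earlier primary screen; inactive = the rest.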

Assay [1] has as its system TRPC4 beta (transient receptor potential cation channel C4), mouse. The assay can be described thus: TRPC4 cation channel opening, retest – cell-based, Fluo4 calcium, HEK293 TRPC4beta/mu-opioid, duplicates, 10 µM, confirmation (AID 2426;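 active = fluorescence ratio normalized to control raised more than 50% in primary screen plus both repeat runs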;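 also: percent rise of integrated ratio over buffer wells lacking compound which define 0%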). The following applies: Fluo4 calcium fluorescence, at 10 µM; hits give high values.
Assay [2] concerns transient receptor potential cation channel C4 beta (TRPC4), mouse. The assay can be described thus: TRPC4 cation channel opening, second retest – cell-based, second round, Fluo4, HEK293 TRPC4beta/mu-opioid, 1 µM, confirmation (AID 2461;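 active = primary screen active and over 50% activation in each of two duplicate runs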;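 as to activation: 0% = wells without test compound as baseline of integrated fluorescence ratio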). The following applies: Fluo4 calcium fluorescence, at 1 µM; hits give high values.
The subject of assay [3] is TRPC4 (transient receptor potential cation channel C4 beta), mouse. The assay can be described thus: potentiation of DAMGO EC20 TRPC4 response – cell-based, second round, Fluo-4, HEK293 TRPC4beta/mu-opioid, 1 µM, confirmation (AID 2554;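 active = primary screen hit whose fluorescence ratio, in both repeats, exceeds the weak agonist control mean by 3 SD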). The following applies: DAMGO EC20, Fluo-4 calcium flux, at 1 µM; hits give high values. A general note: Calcium flux is commonly read through the fluorescence of an indicator in the cells.

Assay [4] has as its system TRPC4 beta (transient receptor potential cation channel C4), mouse. The assay can be described thus: potentiation of DAMGO EC20 TRPC4 response – cell-based, Fluo-4, HEK293 TRPC4beta/mu-opioid, confirmation (AID 2555;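 active = primary screen hit whose calcium fluorescence ratio, in both repeats, exceeds the weak agonist control mean by 3 SD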). The following applies: DAMGO EC20, Fluo-4 calcium flux, at 10 µM; hits give high values.
Assay [5] concerns the target Short transient receptor potential channel 4 (Mus musculus) (UniProt Q9QUQ5). The assay can be described thus: blockers of DAMGO-evoked TRPC4 calcium flux – cell-based, Fluo4, HEK293 TRPC4beta/mu-opioid, confirmation (AID 2636). The following applies: at 10 µM; hits give high values.
For assay [6] the target is unchanged. The assay can be described thus: blockers of DAMGO-evoked TRPC4 calcium flux – cell-based, second round, Fluo4, HEK293 TRPC4beta/mu-opioid, 1 µM, confirmation (AID 2637;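 active = calcium signal ratio cut to more than 3 SD under the fully stimulated control mean yet still positive, in both repeats and the primary screen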). The following applies: at 1 µM; hits give high values.
Assay [7] shares this target. The assay can be described thus: potentiation of DAMGO-evoked TRPC4 calcium signal – cell-based, HEK293 TRPC4/mu-opioid, Fluo-4 calcium, EC20 DAMGO, dose response (AID 434941;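 active = earlier screen potentiator hit that boosts the TRPC4 ion channel at some dose, with a dose response; inactive = no potentiation, no dose response, or not a prior hit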;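 also: calcium entry triggered by an EC20 dose of DAMGO at the co-expressed mu-opioid receptor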).
The target is the same in assay [8]. The assay can be described thus: block of DAMGO-driven TRPC4 calcium entry – cell-based, HEK293 TRPC4/mu-opioid, Fluo-4 calcium, dose response (AID 434942;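 active = primary screen inhibitor hit that blocks the TRPC4 channel at some tested dose, yielding a dose curve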).
Assay [9] concerns the target Short transient receptor potential channel 6 (Mus musculus) (UniProt Q61143). The assay can be described thus: TRPC6 blockade by TRPC4 inhibitor hits – cell-based, HEK293, membrane potential dye, duplicate, selectivity assay for TRPC4 inhibitor project, confirmation (AID 434948;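 active = active in primary screen and both duplicates, each dropping signal beyond three positive-control SD with fluorescence still positive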). The following applies: HEK293 TRPC6, membrane potential dye fluorescence, at 10 µM, stimulated with maximal-effect acetylcholine; hits give high values.

The target is the same in assay [10]. The assay can be described thus: TRPC6 opening by TRPC4 activator hits – cell-based, HEK293, membrane potential dye, duplicate, selectivity assay for TRPC4 activator project, confirmation (AID 434950;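 active = membrane potential signal rise above negative control mean plus 3 SD in both duplicates, also active in the earlier TRPC4 screen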;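 as to activation: 0% = buffer only wells and 100% = acetylcholine maximal-effect wells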). The following applies: HEK293 TRPC6, membrane potential fluorescence, at 10 µM; activation: hits give high values; outcome: activation.
Assay [11] has the same target. The assay can be described thus: positive modulators of mouse TRPC6 channel – HEK293 cells, membrane potential dye, duplicate, selectivity assay for TRPC4 potentiator project, confirmation (AID 434952;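 active = compound raising the membrane signal above positive-control mean plus 3 SD in both repeats, and a primary screen hit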). The following applies: HEK293 TRPC6, membrane potential dye fluorescence, at 10 µM, maximal acetylcholine added after compound; hits give high values.
Assay [12] addresses Short transient receptor potential channel 4 (Mus musculus) (UniProt Q9QUQ5). The assay can be described thus: calcium flux activators in TRPC4/5HT1a cells, counter-screen for TRPC4 activator project, cell-based, second counter screen, HEK293 TRPC4/5HT1a, Fluo-4 (AID 434977;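 active = calcium signal rise above buffer-control mean plus 5 SD in both duplicates, and also a hit in the primary screen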;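 as to activation: plate controls were assay buffer for no effect and maximal serotonin response for full effect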). The following applies: Fluo-4 calcium flux, at 10 µM; hits give high values.
Assay [13] in a line: serotonin-gated TRPC4 signal block – cell-based, second counter screen, HEK293 TRPC4/5HT1a, Fluo-4, counter-screen for TRPC4 inhibitor project, confirmation (AID 434978;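 active = primary screen active whose calcium signal fell more than 3 SD beyond the full-serotonin control mean in both duplicate plates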;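 also: serotonin given first at submaximal then at maximal dose after compound preincubation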). The following applies: Fluo-4 calcium flux, at 10 µM, serotonin added to trigger calcium flux; hits give high values. (In general: The purpose of a counterscreen is to sort out artefacts and off-target activity.)

For assay [14], the system named is TRPC4 (mouse), co-expressed with 5HT1a in HEK293. The assay can be described thus: enhancement of serotonin-evoked TRPC4 response – cell-based, second counter screen, HEK293 TRPC4/5HT1a, Fluo-4, counter-screen for TRPC4 potentiator project, confirmation (AID 434979;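 active = signal rise over 3 SD above mean of control wells given weak agonist, in both repeats and first screen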). The following applies: Fluo-4 calcium flux, at 10 µM, serotonin added at its EC20 dose; hits give high values.

Assay [15] in a line: nonspecific calcium rise without TRPC4 – cell-based, HEK293 mu-opioid receptor line, counter-screen for TRPC4 activator project, confirmation (AID 449723;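 active = hit in primary screen, with calcium signal over 5 SD above buffer well mean in both duplicates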;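 also: counter screen cells carry the mu-opioid receptor alone and lack TRPC4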). The following applies: HEK293 mu-opioid cells, Fluo-4 calcium fluorescence, at 10 µM; hits give high values.
The nature of assay [16]: nonspecific potentiation of DAMGO calcium response – cell-based, HEK293 mu-opioid receptor line, counter-screen for TRPC4 allosteric potentiator project, confirmation (AID 449724;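 active = calcium signal rise more than 3 SD above the low-dose agonist control mean, in both duplicate plates and the primary screen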;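 also: HEK293 cells carrying mu-opioid receptor only with no TRPC4 channel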). The following applies: HEK293 mu-opioid receptor cells, Fluo-4 calcium flux, at 10 µM, compound added before EC20 DAMGO stimulus; hits give high values.

Short transient receptor potential channel 4 (Mus musculus), sequence (Q9QUQ5 whole entry, looked up): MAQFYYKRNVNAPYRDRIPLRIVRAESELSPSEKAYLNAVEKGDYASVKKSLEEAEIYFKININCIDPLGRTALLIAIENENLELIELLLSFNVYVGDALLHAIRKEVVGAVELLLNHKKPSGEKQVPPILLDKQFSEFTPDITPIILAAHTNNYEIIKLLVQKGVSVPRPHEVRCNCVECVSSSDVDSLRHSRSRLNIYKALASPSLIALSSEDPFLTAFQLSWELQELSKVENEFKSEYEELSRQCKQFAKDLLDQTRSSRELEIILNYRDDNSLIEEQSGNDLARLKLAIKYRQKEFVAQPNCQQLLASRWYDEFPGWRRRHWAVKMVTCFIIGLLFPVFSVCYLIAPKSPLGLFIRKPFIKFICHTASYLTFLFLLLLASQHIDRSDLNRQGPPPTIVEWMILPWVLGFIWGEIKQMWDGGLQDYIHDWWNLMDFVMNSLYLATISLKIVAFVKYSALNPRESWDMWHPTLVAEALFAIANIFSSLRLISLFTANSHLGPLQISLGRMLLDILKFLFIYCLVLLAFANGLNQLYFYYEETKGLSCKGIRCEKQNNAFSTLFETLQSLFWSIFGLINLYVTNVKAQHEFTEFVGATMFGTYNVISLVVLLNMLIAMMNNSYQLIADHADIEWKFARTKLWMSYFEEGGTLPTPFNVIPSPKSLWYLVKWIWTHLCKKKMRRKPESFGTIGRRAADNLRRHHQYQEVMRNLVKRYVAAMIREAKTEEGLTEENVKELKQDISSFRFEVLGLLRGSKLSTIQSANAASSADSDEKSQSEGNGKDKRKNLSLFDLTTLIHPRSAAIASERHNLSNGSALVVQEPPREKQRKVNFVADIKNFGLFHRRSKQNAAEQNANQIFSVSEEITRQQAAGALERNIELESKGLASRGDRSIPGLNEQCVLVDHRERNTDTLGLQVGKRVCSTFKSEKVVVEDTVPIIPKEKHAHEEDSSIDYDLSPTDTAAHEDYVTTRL
Short transient receptor potential channel 6 (Mus musculus), sequence (Q61143 whole entry, looked up): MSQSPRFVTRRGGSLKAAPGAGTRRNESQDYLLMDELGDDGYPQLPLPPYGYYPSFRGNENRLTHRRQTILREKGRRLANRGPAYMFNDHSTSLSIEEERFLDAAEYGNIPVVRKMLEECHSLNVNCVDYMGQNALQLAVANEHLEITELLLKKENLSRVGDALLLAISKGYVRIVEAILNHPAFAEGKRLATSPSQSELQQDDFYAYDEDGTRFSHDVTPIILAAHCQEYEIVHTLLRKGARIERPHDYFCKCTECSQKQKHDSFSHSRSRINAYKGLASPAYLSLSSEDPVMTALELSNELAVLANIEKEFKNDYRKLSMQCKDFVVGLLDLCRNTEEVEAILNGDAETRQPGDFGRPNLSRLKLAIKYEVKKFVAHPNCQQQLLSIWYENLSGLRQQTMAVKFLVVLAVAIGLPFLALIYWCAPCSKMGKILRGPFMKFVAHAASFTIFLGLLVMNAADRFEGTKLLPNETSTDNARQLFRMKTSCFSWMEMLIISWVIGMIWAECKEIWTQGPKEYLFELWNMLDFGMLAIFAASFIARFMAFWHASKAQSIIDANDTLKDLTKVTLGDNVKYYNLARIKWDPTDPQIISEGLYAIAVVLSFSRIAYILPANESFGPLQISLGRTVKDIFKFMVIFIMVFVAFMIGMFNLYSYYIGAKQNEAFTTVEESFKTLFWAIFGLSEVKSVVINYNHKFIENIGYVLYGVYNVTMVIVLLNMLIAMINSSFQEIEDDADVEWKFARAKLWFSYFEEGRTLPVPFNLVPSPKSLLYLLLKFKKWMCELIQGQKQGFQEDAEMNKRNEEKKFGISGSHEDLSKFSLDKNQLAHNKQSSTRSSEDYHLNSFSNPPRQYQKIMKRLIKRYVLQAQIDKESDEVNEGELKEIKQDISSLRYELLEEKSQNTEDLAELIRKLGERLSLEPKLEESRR

Take `Cc1noc(C)c1CCC(=O)NC1CCCN(Cc2ccc(CC(C)C)cc2)C1` (stereo unspecified): the activation in [1] is 75% (active); in assay [10], 46% (active); in assay [12] it was 20.6% (active). Further, the outcome in assay [2], in assay [3], in [4], in assay [5], in assay [6] and in [7] was inactive. The result in assay [8], in [9], in assay [11], in assay [13], in assay [14] and in assay [15] was inactive. For the same compound, in assay [16], the result was inactive.

In the case of `CCn1c(N2CCN(C(=S)NCC(C)C)CC2)nc2ccccc21`, the activation in [1] is 98% (active); in assay [10] it was 39.5% (active); in [12], 27.9% (active). The result in assay [2], in assay [3], in [4], in assay [5], in [6] and in assay [7] was inactive. The outcome in assay [8], in assay [9], in assay [11], in assay [13], in assay [14] and in assay [15] was inactive. In addition, in [16], the result was inactive.

Take `CN1C(CC(=O)Nc2ccc(Br)cc2)c2ccccc2CC1(C)C` (stereo unspecified): the activation was 97% (active) in assay [1], 28.5% (active) in [10] and 7.45% (active) in assay [12]. The outcome in assay [2], in [3], in assay [4], in assay [5], in assay [6] and in [7] was inactive. Moreover, the outcome in [8], in assay [9], in [11], in assay [13], in assay [14] and in assay [15] was inactive. For the same compound, the outcome in [16] was inactive.

Take `Cc1noc(C)c1S(=O)(=O)N1CCC(C(=O)NCCCN2CC(C)CC(C)C2)CC1` (stereo unspecified): the activation in assay [1] is 99% (active); in assay [2] it was 75% (active); in [12] it was 28.5% (active). Besides, the result in assay [3], in assay [4], in [5], in assay [6], in assay [7] and in [8] was inactive. Besides, the compound was classed as inactive in assay [9], in [10], in assay [11], in assay [13], in assay [14] and in [15]. Besides, the result in assay [16] was inactive.

For `O=C(CC(=O)c1c(F)cccc1Cl)c1ccccc1O`, the activation in assay [1] is 157% (active); in assay [10], 37% (active); in [12], 98.7% (active); in [15], 33.3% (active). Further, the outcome in assay [2], in assay [3], in assay [4], in assay [5], in assay [6] and in assay [7] was inactive. Further, the result in assay [8], in [9], in assay [11], in assay [13], in assay [14] and in assay [16] was inactive.

Regarding `COc1ccc(C(CNC(=O)c2ccccc2SC)N(C)C)cc1` (stereo unspecified), the activation in assay [1] was 99% (active); in assay [10], 56% (active). The outcome in assay [2], in [3], in assay [4], in assay [5], in [6] and in assay [7] was inactive. Moreover, the outcome in assay [8], in assay [9], in assay [11], in [12], in assay [13] and in assay [14] was inactive. Further, the outcome in assay [15] and in assay [16] was inactive.

Take `CN(C)C(CNC(=O)c1cccc(S(=O)(=O)N(C)C)c1)c1ccccc1` (stereo unspecified): the activation is 84% (active) in [1] and 39.5% (active) in assay [10]. The outcome in assay [2], in [3], in [4], in [5], in assay [6] and in [7] was inactive. For the same compound, the result in [8], in assay [9], in assay [11], in assay [12], in [13] and in assay [14] was inactive. The result in [15] and in assay [16] was inactive.

Take `CNCCOc1ccc(Cl)c(Cl)c1`: the activation in assay [1] was 81% (active); in assay [2], 54% (active); in [10], 39.5% (active); in [12], 24.9% (active). Also, the potentiation is 44% (active) in assay [3], 23% (active) in assay [4] and 24% (active) in assay [14]. The result in assay [5], in assay [6], in [7], in assay [8], in assay [9] and in assay [11] was inactive. Further, the outcome in assay [13], in assay [15] and in assay [16] was inactive.

`CCn1cc(CNCc2cn(-c3ccccc3C)nc2-c2ccc(OC)c(F)c2)cn1`: the activation was 163% (active) in [1] and 74% (active) in assay [2]. Also, the outcome in assay [3], in assay [4], in assay [5], in assay [6], in assay [7] and in [8] was inactive. The compound was called inactive in [9], in [10], in assay [11], in assay [12], in assay [13] and in assay [14]. Besides, the outcome in assay [15] and in assay [16] was inactive.

In the case of `COc1ccc(CN2CCC(N(CCc3ccccc3)Cc3ccccc3)CC2)c(OC)c1`, the figures for the activation in assay [1] and in [10] were 95% (active) and 44% (active), respectively. Besides, the result in assay [2], in assay [3], in [4], in assay [5], in assay [6] and in [7] was inactive. Moreover, the result in assay [8], in assay [9], in [11], in [12], in assay [13] and in assay [14] was inactive. Besides, the result in [15] and in assay [16] was inactive.

As for `CC(C)Cc1ccc(CN2CCCC(NC(=O)CCn3cnnn3)C2)cc1` (stereo unspecified), the figures for the activation in assay [1] and in assay [12] were 111% (active) and 27.9% (active), respectively. The outcome in assay [2], in [3], in [4], in assay [5], in [6] and in assay [7] was inactive. Also, the outcome in assay [8], in [9], in assay [10], in assay [11], in assay [13] and in assay [14] was inactive. Moreover, the outcome in assay [15] and in assay [16] was inactive.

Regarding `COc1ccc(CCN(C)C(=O)C2CCCN(C3CCN(Cc4ccccc4)CC3)C2)cc1OC` (stereo unspecified), the activation was 143% (active) in assay [1], 64% (active) in assay [2], 50% (active) in [10] and 28.9% (active) in assay [12]. Moreover, the outcome in assay [3], in assay [4], in [5], in assay [6], in assay [7] and in assay [8] was inactive. Also, the outcome in [9], in assay [11], in [13], in assay [14], in assay [15] and in assay [16] was inactive.

Regarding `CCCN1CCN(C(=O)Cn2c(=O)oc3cc(S(=O)(=O)NCc4ccccc4)ccc32)CC1`, the activation in assay [1] is 168% (active); in [12], 26.3% (active). The result in [2], in [3], in [4], in [5], in [6] and in assay [7] was inactive. Further, the outcome in assay [8], in [9], in [10], in [11], in assay [13] and in assay [14] was inactive. Also, the outcome in assay [15] and in assay [16] was inactive.

As to `COC(=O)NCC(c1ccc2c(c1)OCO2)N1CCN(c2ccc(OC)cc2)CC1` (stereo unspecified), the activation in [1] is 85% (active). Besides, the outcome in assay [2], in assay [3], in assay [4], in assay [5], in [6] and in assay [7] was inactive. Also, the outcome in assay [8], in assay [9], in assay [10], in [11], in assay [12] and in [13] was inactive. Further, the result in [14], in assay [15] and in assay [16] was inactive.

Regarding `COc1ccc(C(CNC(=O)Cc2ccc(-c3ccccc3)cc2)N(C)C)cc1` (stereo unspecified), the activation in [1] was 192% (active); in assay [2], 112% (active); in assay [10], 56% (active). Moreover, the result in assay [3], in assay [4], in [5], in [6], in assay [7] and in assay [8] was inactive. The result in assay [9], in [11], in [12], in [13], in assay [14] and in assay [15] was inactive. Moreover, the outcome in assay [16] was inactive.

On to `CCCCN(CC)CCNC(=O)c1ccc2c(Cl)c3c(nc2c1)CCC3`, for which the values for the activation in [1], in assay [2] and in assay [12] were 166% (active), 142% (active) and 92.3% (active), respectively. The result in assay [3], in assay [4], in [5], in assay [6], in [7] and in assay [8] was inactive. Besides, the compound was classed as inactive in assay [9], in assay [10], in [11], in [13], in assay [14] and in [15]. The result in assay [16] was inactive.
